High-throughput results as filed in PubChem.
Rows were chosen to be rich in hits. Some 2% of all compounds tested hit in one or more screens of this group.
JMJD2E inh: blocks human JMJD2E demethylase activity. JMJD2E catalytic domain, FDH-coupled NADH fluorescence (FDH is formaldehyde dehydrogenase). Potency, µM (titrated, usually from 57.1 µM), most hits filed as inhibitors. 1.6% of 230,000 active. AID 2147; active = well fitted inhibition curve with a large enough effect, not every such curve was filed as active; inconclusive = small, poorly fitted or top-dose-only effect, or another doubt; inactive = no such curve, though single readings can be large or run the other way; also: nearly all actives have a fitted effect of over 50% in size
Target sequence (B2RXH2 1-337 limits assumed): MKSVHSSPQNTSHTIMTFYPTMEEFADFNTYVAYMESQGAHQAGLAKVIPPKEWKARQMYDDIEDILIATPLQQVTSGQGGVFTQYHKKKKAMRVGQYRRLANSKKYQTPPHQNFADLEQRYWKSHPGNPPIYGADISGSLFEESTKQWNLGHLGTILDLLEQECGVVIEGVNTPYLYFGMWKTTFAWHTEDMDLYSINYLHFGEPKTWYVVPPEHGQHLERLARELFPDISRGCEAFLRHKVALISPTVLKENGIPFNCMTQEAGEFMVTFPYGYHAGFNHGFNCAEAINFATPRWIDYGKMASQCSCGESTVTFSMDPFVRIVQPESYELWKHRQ
TRb-SRC2 inh: inhibitors of human thyroid hormone receptor beta-SRC2 interaction; 0.065% of 280,000 active; P10828; Potency, µM (highest dose often 106 µM), hits mostly inhibitors; TRbeta-SRC2 peptide binding, fluorescence polarization; receptor liganded with 1 µM T3; AID 1469; also: nearly all actives have a fitted effect of over 50% in size
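Fluorescence polarization of 20 nM Texas Red SRC2 peptide with 0.6 uM human TRb ligand-binding domain, in Tris buffer with 1uM T3 and 5% DMSO. Incubated 5 hr ambient; normalized to unbound and bound controls.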
Coupling enz: inhibits coupling enzyme system, counter-screen for aldolase hits | 0.67% of 290,000 active | coupling enzyme system counterscreen, AmpLite Red fluorescence | activity change, negative = inhibition, % at 58.2 µM, hits read low; in the data active = activity change below about -30%
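Counterscreen lacking aldolase: glyceraldehyde-3-phosphate coupling-enzyme reagent preincubated 10 min at RT with compound (at 57.5 uM final), then substrate/coupling system with AmpLite Red added; fluorescence read at 525/598 nm after 20 min RT.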
TR SRC2 fluor cs: alters Texas Red total fluorescence, flagging assay interference. TRb/SRC2 Texas Red total fluorescence interference. Potency, µM (titrated, usually from 106 µM). 0.29% of 280,000 active. AID 1479; active = well fitted curve in either direction with a large enough effect; inconclusive = small, poorly fitted or top-dose-only effect
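Human TRb ligand-binding domain at 0.6 uM with 20 nM Texas Red SRC2 peptide in Tris buffer containing 1 uM T3 and 5% DMSO, incubated with compound 5 h at ambient temperature. Total fluorescence (555/632 nm) calculated as parallel + 2 × perpendicular.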
HTT ATP protect: Huntington cell model cytoprotection by ATP luminescence; PC12 HTT-Q103 induced, cytoprotection, ATP luminescence, 40 h; Potency, µM (doses to about 56.4 µM), hits mostly activators; 0.14% of 230,000 active; AID 1471; also: nearly all actives have a fitted effect of over 45% in size
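Cells were plated at 1500 per well in phenol red-free DMEM with 5% equine and 5% calf serum. Tebufenozide (100 nM final) and compounds were added, then ATPlite reagent, and luminescence was read.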
HTT aggregate: inhibitors of mutant huntingtin aggregate formation in PC12 cells | Potency, µM (series often up to 46.1 µM), usual class: inhibitors | 1.1% of 220,000 active | AID 1688 | PC12 HttQ103-GFP aggregates, Acumen cytometry, 40 h; also: nearly all actives have a fitted effect of over 60% in size
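Aggregates are detected as GFP objects 1–25 µm with signal 6 STDEV over background in lysates of induced PC12 cells. These carry Huntingtin exon 1 with 103 glutamines fused to GFP under an ecdysone promoter; compounds titrated.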
A number is an active result; ! = not active in a repeat; [ ] = dose if it differs, or a comment. Unless noted, calls follow the shape of the dose curve; as a rule, active = well fitted curve in the direction sought with a large enough effect; inconclusive = small, poorly fitted or top-dose-only effect, or another doubt; inactive = no such curve, though single readings can be large; an effect the other way counts as inactive or inconclusive.

`CN1CCc2nc(N)c(C#N)c(-c3ccccc3)c2C1` gave JMJD2E inh inconclusive, TRb-SRC2 inh inactive, Coupling enz inactive, TR SRC2 fluor cs inactive, HTT ATP protect inactive[10 µM] and HTT aggregate inactive.
Screening ClCc1ccccc1Cl returned TRb-SRC2 inh inactive and TR SRC2 fluor cs inactive.
`O=C(CSC1c2ccccc2-c2ccccc21)N/N=C/c1ccc(C(=O)O)cc1` gave JMJD2E inh inactive, TRb-SRC2 inh inactive, Coupling enz inactive, TR SRC2 fluor cs inactive, HTT ATP protect inactive and HTT aggregate inactive.
For CC(=O)N1CC[N+](C)(C)CC1 the results were JMJD2E inh 11µM, TRb-SRC2 inh inactive, Coupling enz inactive, TR SRC2 fluor cs inactive and HTT ATP protect inactive.
CC(C)(C)c1cc(C=C(C#N)C#N)cc(C(C)(C)C)c1O was read as JMJD2E inh inactive, TRb-SRC2 inh inactive, TR SRC2 fluor cs inactive and HTT ATP protect inactive.
CC(=O)O.CC(=O)O.[Cd] was read as JMJD2E inh 20µM, TRb-SRC2 inh inactive, Coupling enz inactive and TR SRC2 fluor cs inactive.
`Cc1ccc(CN2CCN(Cc3ccccc3F)CC2)cc1` gave JMJD2E inh 13µM, TRb-SRC2 inh inactive, Coupling enz inactive, TR SRC2 fluor cs inactive, HTT ATP protect inactive and HTT aggregate inactive.
For CN1C(=O)NC(=O)/C(=C/c2ccc([N+](=O)[O-])s2)C1=O the results were JMJD2E inh 22µM, TRb-SRC2 inh inactive, Coupling enz inactive, TR SRC2 fluor cs inactive, HTT ATP protect inactive[10 µM] and HTT aggregate inactive[9.22 µM].
Screening COc1cc2c(cc1OC)[C@@H]1C(=O)c3ccc(OC)c(CC=C(C)C)c3OC1CO2 (stereo partly drawn) returned JMJD2E inh 18µM, TRb-SRC2 inh inactive, Coupling enz inactive and TR SRC2 fluor cs inconclusive.
Screening C=C(C)C(=O)OCC(CC)CCCC (stereo not drawn) returned TRb-SRC2 inh inactive and TR SRC2 fluor cs inactive.
Screening O=C(NC1(C(F)(F)F)Oc2ccccc2O1)N1CCC2(CC1)OCCO2 returned JMJD2E inh 14µM, TRb-SRC2 inh inactive, Coupling enz inactive, TR SRC2 fluor cs inactive, HTT ATP protect inactive[10 µM] and HTT aggregate inconclusive.
Screening N#CC(=Cc1ccc(O)c(O)c1)C(N)=S returned JMJD2E inh 8.9µM, TRb-SRC2 inh inactive and TR SRC2 fluor cs inactive.
`O=C/C(Cl)=C(/Cl)C(=O)O` gave TRb-SRC2 inh inactive and TR SRC2 fluor cs inactive.
Clc1ccc(C2(Cn3cncn3)CC(Br)CO2)c(Cl)c1 (stereo not drawn) was read as TRb-SRC2 inh inactive and TR SRC2 fluor cs inactive.
Screening COc1ccc(OCC(=O)N2CCN(Cc3c[nH]c4ccccc34)CC2)cc1 returned JMJD2E inh inactive, TRb-SRC2 inh inactive, Coupling enz inactive, TR SRC2 fluor cs inactive, HTT ATP protect inactive[10 µM] and HTT aggregate 11µM.
For Cc1onc(-c2ccccc2Cl)c1C(=O)NCc1ccccn1 the results were JMJD2E inh inactive, TRb-SRC2 inh inactive, Coupling enz inactive, TR SRC2 fluor cs inactive, HTT ATP protect inactive[0.074 µM] and HTT aggregate 0.89µM.
For Cc1onc(-c2ccccc2Cl)c1C(=O)OCC(=O)c1ccc2c(c1)OCCO2 the results were JMJD2E inh inconclusive, TRb-SRC2 inh inactive, Coupling enz inactive, TR SRC2 fluor cs inactive, HTT ATP protect inactive[10 µM] and HTT aggregate inconclusive.
CC(C1CC1)C(O)(Cn1cncn1)c1ccc(Cl)cc1 (stereo not drawn) was read as TRb-SRC2 inh inactive and TR SRC2 fluor cs inactive.
For O=C(O[C@@H]1Cc2c(O)cc(O)cc2O[C@@H]1c1cc(O)c(O)c(O)c1)c1cc(O)c(O)c(O)c1 the results were JMJD2E inh 8.9µM, TRb-SRC2 inh inactive, Coupling enz inactive and TR SRC2 fluor cs inactive.
For COCCCn1c(N)c(C(=O)NCc2ccco2)c2nc3ccccc3nc21 the results were JMJD2E inh inconclusive, TRb-SRC2 inh inactive, Coupling enz -35, TR SRC2 fluor cs inactive, HTT ATP protect inactive[10 µM] and HTT aggregate inactive[9.22 µM].
CN1CCc2nc3sc(C#N)c(N)c3c(-c3cccs3)c2C1 was read as JMJD2E inh inactive, TRb-SRC2 inh inactive, Coupling enz inactive, TR SRC2 fluor cs inactive, HTT ATP protect 13µM and HTT aggregate inactive.
Screening O=C(Nc1ccccc1)Nc1ccnc(Cl)c1 returned TRb-SRC2 inh inactive and TR SRC2 fluor cs inactive.
`O=[N+]([O-])c1cccc(CN2CCN(Cc3ccc(Br)cc3)CC2)c1` gave JMJD2E inh 25µM, TRb-SRC2 inh inactive, Coupling enz inactive, TR SRC2 fluor cs inactive, HTT ATP protect inactive[10 µM] and HTT aggregate inactive.
`CNC(=O)O/N=C(\C)SC` gave TRb-SRC2 inh inactive and TR SRC2 fluor cs inactive.
`CCC(C)NC(=O)c1c(N)n(CCCOC)c2nc3ccccc3nc12` (stereo not drawn) gave JMJD2E inh inconclusive, TRb-SRC2 inh inconclusive, Coupling enz -34, TR SRC2 fluor cs inactive, HTT ATP protect inactive and HTT aggregate inactive.
`CNCCc1c[nH]c2ccccc12` gave JMJD2E inh inconclusive, TRb-SRC2 inh inactive, Coupling enz inactive, TR SRC2 fluor cs inactive, HTT ATP protect inactive and HTT aggregate inconclusive.
Screening CC1=CC(=O)c2c(O)cccc2C1=O returned JMJD2E inh 8.9µM, TRb-SRC2 inh inactive, Coupling enz -48, TR SRC2 fluor cs inactive and HTT ATP protect inactive[1.9 µM].
`Cc1ccc(N2C(=O)NC(=O)/C(=C\c3cnc(-c4ccccc4)nc3)C2=O)cc1` gave JMJD2E inh 3.2µM, TRb-SRC2 inh inactive, Coupling enz inactive, TR SRC2 fluor cs inactive, HTT ATP protect inactive[10 µM] and HTT aggregate inactive.
For CCOc1ccc(N2C(=O)NC(=O)/C(=C/c3cnc(SC)nc3)C2=O)cc1 the results were JMJD2E inh 35µM, TRb-SRC2 inh inactive, Coupling enz inactive, TR SRC2 fluor cs inactive, HTT ATP protect inactive and HTT aggregate inactive.
`NO` gave JMJD2E inh 1.4µM, TRb-SRC2 inh inactive, TR SRC2 fluor cs inactive and HTT ATP protect inactive[1.9 µM].
COc1ccc2c(CN3CC=C(c4ccccc4)CC3)cc(=O)oc2c1 was read as JMJD2E inh inconclusive, TRb-SRC2 inh inactive, Coupling enz inactive, TR SRC2 fluor cs inactive, HTT ATP protect inactive and HTT aggregate inactive.
`CNC(=O)N(C)c1nc2ccccc2s1` gave TRb-SRC2 inh inactive and TR SRC2 fluor cs inactive.
CN/C(=N/[N+](=O)[O-])NCC1CCOC1 (stereo not drawn) was read as TRb-SRC2 inh inactive and TR SRC2 fluor cs inactive.
Screening CCSCc1ccccc1OC(=O)NC returned TRb-SRC2 inh inactive and TR SRC2 fluor cs inactive.
Screening CC(C)(C)OOC(C)(C)c1ccc(C(C)(C)OOC(C)(C)C)cc1 returned TRb-SRC2 inh inactive and TR SRC2 fluor cs inactive.
